Screening data (PubChem BioAssay)
IL-1B inflam inh = inflammasome signaling inhibition, IL-1 beta readout | THP-1 LPS/ATP IL-1B secretion, AlphaLISA, 16 h; active compounds read low | activity change, % at 57.5 µM | actives 4.7% (n = 360,000); in the data active means activity change below about -50%; inconclusive means mostly about -30% to -49%; further: on the % scale 0 is the no-effect control and ±100 the full control effect
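Secreted IL-1B measured by AlphaLISA bead assay after 16 h compound exposure of THP-1 cells; compounds (final up to 57.5 uM) added 1 h before LPS (250 ng/mL) and ATP (1.25 mM) stimulation; lower signal means less secretion.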
DT40 TDP1 no CPT = qHTS for Inhibitors of human tyrosyl-DNA phosphodiesterase 1 (TDP1): qHTS in cells in absence of CPT; DT40 Tdp1-/- hTDP1 cells, no CPT, ATP luminescence, 48 h; Potency, µM (highest dose often 46.2 µM), for inactives: at the top dose activity change, negative = growth inhibition, usual class: inhibitors; actives 15% (n = 420,000); AID 686978, 2013; further: potency means the concentration at half of the fitted maximal effect; on the % scale 0 is the no-effect control and ±100 the full control effect; nearly all actives have a fitted effect of over 55% in size
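Growth kinetics read by CellTiter-Glo luminescence after ≥48 hr at 37 °C. Cells: DT40 Tdp1-/- stably carrying human TDP1, 400 per well, compound exposure in the absence of CPT (DMSO vehicle).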
SW480 rereplic = induces DNA re-replication in SW480 colon adenocarcinoma cells; SW480 DNA re-replication, Hoechst DNA content imaging, 48 h; Potency, µM (titrated, usually from 46.1 µM), without a hit: at the highest dose re-replication activation, usual class: activators; actives 1.8% (n = 340,000); further: potency means the concentration at half of the fitted maximal effect; % of control where 0% means no effect; nearly all actives have a fitted effect of over 55% in size
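Compounds, transferred as 23 nL by pin tool, were incubated with cells for 48 hr; DNA content per nucleus was then quantified by Hoechst staining and fluorescence plate imaging.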
DT40 TDP1 CPT = DT40-hTDP1 cell growth loss with CPT | actives 12% (n = 420,000) | Potency, µM (doses to about 46.2 µM), without a hit: at the highest dose activity change, negative = growth inhibition, hits mostly inhibitors | AID 686979 | chicken DT40 Tdp1-/-;hTDP1 cells + 20 nM CPT, ATP luminescence, 48 h; further: potency means the concentration at half of the fitted maximal effect; on the % scale 0 is the no-effect control and ±100 the full control effect; nearly all actives have a fitted effect of over 55% in size
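Chicken DT40 Tdp1-/- cells stably complemented with human TDP1 were seeded at 400 cells/well in medium containing 20 nM camptothecin, exposed to pin-transferred compounds, and grown at 37 °C for at least 48 hr. Viability was read as ATP luminescence.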
MCF10A rerep = induces DNA re-replication in MCF 10a normal breast cells; MCF 10A DNA re-replication, Hoechst nuclear intensity, 48 h; Potency, µM (highest dose often 46.1 µM), without a hit: top-dose activity, positive = re-replication, actives largely listed as activators; actives 2.9% (n = 350,000); AID 624296; further: potency means the concentration at half of the fitted maximal effect; % of control where 0% means no effect; nearly all actives have a fitted effect of over 50% in size
BCR signal inh = blocks chronic active B-cell receptor signaling | Potency, µM (top dose mostly 46.1 µM), inactives show at the highest dose activity change, negative = inhibition, actives largely listed as inhibitors | ABC-DLBCL IkBa-CBG/CBR reporter, luminescence ratio, 4 h | actives 0.05% (n = 340,000); active means well fitted inhibition curve with a large enough effect in the signal ratio, with a control signal flat, not every such curve was filed as active; inconclusive means small, poorly fitted or top-dose-only effect, or effect the other way, or a change in a side signal; the % refers to the signal ratio;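 further: potency means the concentration at half of the fitted maximal effect; plate controls were basal doxycycline-induced cells for no effect and cells given 10 µM MG132 for full effect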
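TMD8 ABC-DLBCL cells carrying doxycycline-inducible green luciferase fused to IkappaBalpha plus unfused red luciferase were exposed to compounds (up to 46 uM) for 4 hrs at 37C. Activity came from the overlap-corrected green/red luminescence ratio.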
The depositor's hits bear a star; ? = inconclusive; · = no result given; [ ] = another dose, or the depositor's remark. The list is not random: actives were taken first. Their share in the collection is about 19%. Unless noted, the call rests on the fitted dose curve; in most records, active means well fitted curve in the direction sought with a large enough effect; inconclusive means small, poorly fitted or top-dose-only effect, or another doubt; inactive means no such curve, though single readings can be large; an effect the other way counts as inactive or inconclusive.

SMILES	IL-1B inflam inh	DT40 TDP1 no CPT	SW480 rereplic	DT40 TDP1 CPT	MCF10A rerep	BCR signal inh
NC(=O)COC(=O)c1cccc(S(=O)(=O)N2CCCc3ccccc32)c1	43	-28%	-5%	?	2%	-5%
CCOc1ccc(NS(=O)(=O)c2cc(Cl)ccc2OC)cc1	28	16µM*	0%	?	-4%	·
CC(=O)Nc1ccc(CN(C)c2c(C)nc3ccc(C(=O)N4CCN(C(C)=O)CC4)cn23)cc1	10	26%	·	9%	·	·
CCN(CC)c1ccc(S(=O)(=O)N2CCOCC2)cc1NC(=O)CN1C(=O)NC2(CCCC2)C1=O	-4	2%	0%	-29%	0%	1%
CCOC(=O)N1CCN(C(=O)c2cnn3c(C)c(Cc4ccc(C)cc4)c(C)nc23)CC1	-3	?	-6%	?	4%	-2%
CCOC(=O)c1c(NC(=O)CCCOc2ccc(C(C)(C)C)cc2)sc2c1CCC2	·	4%	·	-16%	·	·
COc1cccc([C@H]2Nc3ccc(S(=O)(=O)Nc4cc(C)ccc4C)cc3[C@H]3C=CC[C@H]32)c1	·	5.2µM*	·	3.7µM*	·	·
C[C@]12C(=O)N(c3ccccc3)C(=O)N1[C@H]1c3ccccc3OC[C@@H]1[C@H]2c1ccccc1	-3	?	-2%	?	7%	?
CC1=Nc2ccccc2/C1=C/c1c(N)n2c(S(=O)(=O)C(C)C)nsc2nc1=O	6	?	-9%	-1%	3%	?
Cc1ccc(C(=O)Nc2ccc(SC(F)F)cc2)s1	-59*	?	-124%	?	-26%	?
CCN1C(=O)c2ccccc2S(=O)c2ccc(C(=O)N3CCN(c4ccccc4)CC3)cc21 (centres undefined)	·	18µM*	·	?	·	·
O/N=C/c1ccccc1Oc1ccc(Cl)cc1	-13	16µM*	-93%	?	?	?
Nc1nc(NCCO)nc(NC2CCCCC2)c1[N+](=O)[O-]	?	?	?	?	26µM*	3%
Cc1ccc(NC(=O)Cc2nnc(SCC(=O)NC3CCCC3)n2C)cc1C	13	23%	?	-3%	-3%	1%
CCCN(CC1CC1)c1cc2c(c3c1ccn3C)C1CCC2O1 (centres undefined)	-4	10µM*	·	15µM*	·	·
CN(CC(=O)Nc1ccc(Cl)c(C(F)(F)F)c1)C(=O)c1cccc(N2C(=O)CCC2=O)c1	31	?	-24%	-25%	25%	?
COc1ccc(NC(=O)Cn2ccn(-c3ccc(F)c(F)c3)c(=O)c2=O)cc1Cl	·	-14%	·	-3%	·	·
COC(=O)Cn1cc(C(=O)C2CC2)c2ccccc21	-89*	-17%	-1%	-1%	-1%	?
CC12CCC=CC1=C(C=O)C1C2CCC2(C)C(O)CCC12 (centres undefined)	-97*	26µM*	26%	?	?	·
O=C(OCC(=O)N(Cc1ccccc1)Cc1ccccc1)c1ccccc1NCCO	-7	?	24%	?	19%	-5%
COc1ccc([C@H]2CC(=O)C=C(c3cc(F)ccc3OC)C2)cc1	-3	-58%	?	?	21µM*	-7%
COc1cc(C(=O)NCC(=O)N/N=C/c2ccc(-c3ccc([N+](=O)[O-])cc3)o2)cc(OC)c1OC	?	21µM*	?	?	5%	-14%
COc1ccc2c(c1)CCCN2S(=O)(=O)c1ccc(Cl)cc1	9	15µM*	?	23µM*	?	-1%
O=C(N/C(=C/c1ccc(Br)cc1)C(=O)N1CCCCC1)c1ccccc1F	-25	?	?	?	7%	1%
COc1cccc(C(=O)CC2(O)C(=O)N(Cc3ccccc3)c3ccccc32)c1 (centres undefined)	·	6.5µM*	·	6.5µM*	·	·
SMILES	IL-1B inflam inh	DT40 TDP1 no CPT	SW480 rereplic	DT40 TDP1 CPT	MCF10A rerep	BCR signal inh
COc1cccc(CNC(=O)c2cc3n(n2)CCCN(Cc2ccc(C)cc2)C3=O)c1OC	·	16µM*	·	23µM*	·	·
Cn1c2ccccc2c2cc(/C=N/NC(=O)c3cc(O)ccc3O)ccc21	-73*	15µM*	13%	12µM*	3.7µM*	?
Cc1ccc2c(c1)c(=O)c(S(=O)(=O)c1ccc(C)c(C)c1)cn2CC(=O)Nc1ccccc1	·	-19%	·	-1%	·	·
CC1(C(=O)Nc2ccc3c(c2)OCCO3)CN(S(C)(=O)=O)CC(=O)N1CCc1c[nH]c2ccccc12 (centres undefined)	-23	-10%	·	-8%	·	·
O=C(Cn1ccn(-c2ccc(F)cc2)c(=O)c1=O)Nc1ccc(F)cc1	·	-5%	·	9%	·	·
CCCC(=O)O[C@]1(C(=O)COC(=O)CC)CC[C@H]2[C@@H]3CCC4=CC(=O)CC[C@]4(C)[C@H]3[C@@H](O)C[C@@]21C	·	-28%	·	-21%	·	·
c1ccc(-c2ccc(-c3nc(-c4ccncc4)no3)cc2)cc1	-5	?	15%	?	15µM*	?
CN1CCN(c2nc(-c3ccccc3O)nc3ccccc23)CC1	3	?	?	?	-2%	2%
COc1ccc(F)c(CN2CCC(CO)(Cc3cccc(C(F)(F)F)c3)CC2)c1	?	?	4%	?	?	-21%
CC(C)(C)c1ccc(C(=O)NNC(=O)CNC(=O)c2cccs2)cc1	8	0%	1%	2%	-3%	1%
O=C(c1ccc(-c2cccc(C(F)(F)F)c2)o1)N1CCCCCCC1	-5	-12%	-4%	?	?	12%
NS(=O)(=O)c1ccc(NC(=O)c2cnn3c2NC(=C2CC2)C=C3C(F)F)cc1	·	-7%	·	-27%	·	·
Cc1cc(C(=O)N/N=C/c2ccc(-c3cccc(Br)c3)o2)n[nH]1	-2	?	21µM*	?	?	3%
COc1ccc(CN2CCCC(c3nc(-c4ccncc4)ncc3-c3ccccc3)C2)cc1OC (centres undefined)	·	-3%	·	-5%[9.04 µM]	·	·
Cc1ccc(NC(=O)CSc2n[nH]c(-c3ccncc3)n2)cc1C	8	-15%	15%	-14%	4%	?
